Results filed as inconclusive are left out. The source made the active and inactive calls. Unless noted, calls follow the shape of the dose curve; as a rule, active = well fitted curve in the direction sought with a large enough effect in the repeat runs; inconclusive = weak or mixed curves; inactive = no such curve, though single readings can be large; an effect the other way counts as inactive or inconclusive.
How the values were obtained:
[1] = qHTS assay to identify small molecule agonists of the hypoxia (HIF-1) signaling pathway - cell viability counter screen (AID 1224844; calls by dose curve; also: nearly all actives have a fitted effect of over 50% in size)
Outline: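 Cells (HRE-bla ME-180, 2,000 per well) sat 5 hrs at 37C, got compound for 17 hrs, were read for CCF4-AM FRET, and were finally lysed with CellTiter-Glo for a 30 min room-temperature luminescence read.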

[2] = qHTS assay to identify small molecule agonists of H2AX (AID 1224845; active = well fitted activation curve with a large enough effect in the signal ratio in the repeat runs, not every such curve was filed as active; the % refers to the signal ratio)
Outline: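 Wild-type CHO-K1 cells, plated overnight, exposed 3hr at 37C to 15 concentrations (0.76% DMSO final). Lysed, then HTRF anti-pH2AX (S139) cryptate and anti-H2AX-d2 antibodies, 24 hr room temperature; 665/620 nm emission read.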

[3] = qHTS assay to identify small molecule agonists of the hypoxia (HIF-1) signaling pathway (AID 1224846; active = well fitted activation curve with a large enough effect in the signal ratio in the repeat runs, not every such curve was filed as active; the % refers to the signal ratio)
Outline: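 A low-serum medium (0.5% dialyzed FBS) holding 2,000 HRE-bla ME-180 cells per well is preincubated for 5 hrs, dosed with compounds by pintool, and kept a further 17 hrs at 37C, 5% CO2 before CCF4-AM FRET detection of beta-lactamase.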

[4] = qHTS assay to identify small molecule antagonists of the estrogen related receptor (ERR) signaling pathway from Tox21 library (AID 1224848); also: nearly all actives have a fitted effect of over 50% in size
Outline: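 ERR reporter cell line (from NTP) seeded 2,000 cells/well, rested 6 h at 37 C/5% CO2, then pin-dosed with compounds in DMSO. After 18 h at 37 C, ONE-Glo added; luminescence read after 30 min at room temperature.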

[5] = qHTS assay to identify small molecule agonists of the estrogen related receptor (ERR) signaling pathway from Tox21 library (AID 1224849; calls by dose curve; also: nearly all actives have a fitted effect of over 15% in size); settings: ERR reporter cell line, ONE-Glo luciferase, 18 h; at 92.4 µM (top of the series) unless noted
Outline: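 Screening used an NTP-provided ERR luciferase cell line. Compounds in DMSO were added 6 h after seeding and left 18 h at 37 C before a 30 min ONE-Glo step and luminescence reading.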

[6] = qHTS RealTime-Glo MT Cell Viability Assay in HepG2 cells - 24 hour (AID 1224867); also: nearly all actives have a fitted effect of over 50% in size
Outline: (§1)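 Compound treatment began 5 h after plating HepG2 cells (600/well) with NanoLuc luciferase and prosubstrate. Plates stayed at 37 C for 40 h; luminescence was captured at six time points, 0 h through 40 h.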

[7] = qHTS RealTime-Glo MT Cell Viability Assay in HEK293 cells - 32 hour (AID 1224868); also: nearly all actives have a fitted effect of over 50% in size; also: potency is read from the fitted curve at half-maximal effect
Outline: (§2)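 Quantitative high-throughput screen of the Tox21 10K library in HEK293: cells and RealTime-Glo reagents plated together, compound added at 5 h, luminescence monitored through 40 h at 37 C.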

[8] = A CellTox Green Cytotoxicity Assay to monitor cytotoxicity in HEK293 cells - 0 hour (AID 1224869); also: nearly all actives have a fitted effect of over 50% in size
Outline: (§3)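 Fluorescence intensity, read at 0, 8, 16, 24, 32 and 40 h of compound treatment, reflected dye binding to DNA of dead HEK293 cells; compounds (23 nL, DMSO) were added 5 h after plating cells with reagent.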

[9] = qHTS RealTime-Glo MT Cell Viability Assay in HepG2 cells - 40 hour (AID 1224870); also: nearly all actives have a fitted effect of over 50% in size
Outline: (§4)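 HepG2 cells (600/well) mixed with RealTime-Glo MT reagent, settled 5 h at 37 C/5% CO2 before compound addition. Nonlytic NanoLuc luminescence from viable-cell prosubstrate reduction read repeatedly during 40 h treatment at 37 C.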

[10] = A CellTox Green Cytotoxicity Assay to monitor cytotoxicity in HEK293 cells - 40 hour (AID 1224871); also: nearly all actives have a fitted effect of over 45% in size
Outline: as §3

[11] = qHTS RealTime-Glo MT Cell Viability Assay in HEK293 cells - 16 hour (AID 1224872); also: nearly all actives have a fitted effect of over 50% in size; also: potency is read from the fitted curve at half-maximal effect
Outline: as §2

[12] = qHTS RealTime-Glo MT Cell Viability Assay in HepG2 cells - 8 hour (AID 1224873); also: nearly all actives have a fitted effect of over 55% in size; also: potency is read from the fitted curve at half-maximal effect
Outline: as §4

[13] = qHTS RealTime-Glo MT Cell Viability Assay in HEK293 cells - 40 hour (AID 1224874); settings: RealTime-Glo luminescence; max response: active compounds read low; also: nearly all actives have a fitted effect of over 50% in size; also: potency is read from the fitted curve at half-maximal effect
Outline: (§5)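 Viable HEK293 cells reduce a cell-permeant prosubstrate; the product diffuses out and is consumed by NanoLuc in the medium to give light. Compounds went in after a 5 h incubation and plates were read over the treatment course.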

[14] = A CellTox Green Cytotoxicity Assay to monitor cytotoxicity in HEK293 cells - 24 hour (AID 1224875); also: nearly all actives have a fitted effect of over 45% in size
Outline: as §3

[15] = A CellTox Green Cytotoxicity Assay to monitor cytotoxicity in HepG2 cells - 16 hour (AID 1224876); also: nearly all actives have a fitted effect of over 45% in size
Outline: (§6)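 Using 1536-well format, dye-containing HepG2 suspension was seeded, allowed 5 h at 37 C/5% CO2, dosed by pintool with compounds, positive and negative controls, and imaged for fluorescence across 40 h.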

[16] = qHTS RealTime-Glo MT Cell Viability Assay in HepG2 cells - 32 hour (AID 1224877); also: nearly all actives have a fitted effect of over 55% in size
Outline: as §1

[17] = A CellTox Green Cytotoxicity Assay to monitor cytotoxicity in HepG2 cells - 24 hour (AID 1224878); also: nearly all actives have a fitted effect of over 45% in size; also: potency is read from the fitted curve at half-maximal effect
Outline: as §6

[18] = A CellTox Green Cytotoxicity Assay to monitor cytotoxicity in HepG2 cells - 40 hour (AID 1224879); also: nearly all actives have a fitted effect of over 40% in size; also: potency is read from the fitted curve at half-maximal effect
Outline: as §6

[19] = qHTS RealTime-Glo MT Cell Viability Assay in HEK293 cells - 0 hour (AID 1224880)
Outline: as §5

[20] = qHTS assay to identify small molecule agonists of H2AX - cell viability counter screen (AID 1224847; calls by dose curve; also: nearly all actives have a fitted effect of over 30% in size; also: potency is read from the fitted curve at half-maximal effect)
Outline: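 For this counter screen, overnight-attached CHO-K1 cells received test compounds (15 concentrations, 0.76% DMSO final); 3 hr later at 37C, CellTiter-Glo reagent was added and luminescence recorded after 30 min at room temperature.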
% is scaled to controls: 0 for no effect and ±100 for the full control effect.

ClC1(Cl)C2(Cl)C3(Cl)C4(Cl)C(Cl)(Cl)C5(Cl)C3(Cl)C1(Cl)C5(Cl)C24Cl (configuration not stated)
inactive: Potency [1] | Potency [2] | Potency [3] | Potency [4] | activity change, positive = activation [5] 2.52% | Potency [6] | Potency [7] | Potency [8] | Potency [9] | Potency [10] | Potency [11] | Potency [12] | max response [13] -13.1% | Potency [14] | Potency [15] | Potency [16] | Potency [17] | Potency [18] | Potency [19]

NC1CCC(CC2CCC(N)CC2)CC1 (configuration not stated)
inactive: Potency [1] | Potency [2] | Potency [3] | Potency [20] | Potency [6] | Potency [8] | Potency [9] | Potency [10] | Potency [11] | Potency [12] | Potency [14] | Potency [15] | Potency [16] | Potency [17] | Potency [18] | Potency [19]

CCCCN(CCCC)C(=S)S
inactive: Potency [1] | Potency [2] | Potency [3] | Potency [6] | Potency [7] | Potency [8] | Potency [9] | Potency [10] | Potency [11] | Potency [12] | max response [13] -4.16% | Potency [14] | Potency [15] | Potency [16] | Potency [19]

CSC1=N[C@@](C)(c2ccccc2)C(=O)N1Nc1ccccc1
inactive: Potency [1] | Potency [2] | Potency [3] | Potency [6] | Potency [7] | Potency [8] | Potency [9] | Potency [10] | Potency [11] | Potency [12] | Potency [14] | Potency [15] | Potency [16] | Potency [17] | Potency [18]

Cc1ccccc1OP(=O)(Oc1ccccc1C)Oc1ccccc1C
active: Potency [20] 90.1 µM
inactive: Potency [1] | Potency [2] | Potency [3] | Potency [6] | Potency [8] | Potency [9] | Potency [10] | Potency [11] | Potency [12] | Potency [14] | Potency [15] | Potency [16] | Potency [18] | Potency [19]

Nc1cc(Cl)ccc1Cl
inactive: Potency [1] | Potency [2] | Potency [3] | activity change, positive = activation [5] -0.0267% | Potency [6] | Potency [7] | Potency [8] | Potency [9] | Potency [10] | Potency [11] | Potency [12] | Potency [14] | Potency [15] | Potency [16] | Potency [17] | Potency [18] | Potency [19]

CCC(C)Nc1c([N+](=O)[O-])cc(C(C)(C)C)cc1[N+](=O)[O-] (configuration not stated)
inactive: Potency [1] | Potency [2] | Potency [3] | Potency [4] | activity change, positive = activation [5] 11.9% | Potency [6] | Potency [7] | Potency [8] | Potency [9] | Potency [10] | Potency [12] | max response [13] -8.53% | Potency [14] | Potency [15] | Potency [16] | Potency [17] | Potency [18]

FC(F)C(F)(F)OCC(Cn1cncn1)c1ccc(Cl)cc1Cl (configuration not stated)
active: Potency [20] 112 µM | Potency [7] 21.7 µM | Potency [11] 24.4 µM | Potency [12] 54.6 µM | Potency [13] 21.7 µM | Potency [17] 48.7 µM | Potency [18] 48.7 µM
inactive: Potency [1] | Potency [2] | Potency [3] | Potency [8] | Potency [14] | Potency [19]

Reference: PubChem BioAssay (Tox21)
